This is a sample that favours compounds with a hit; in the whole collection about 0.45% have one here.
sEH inh – inhibitors of human soluble epoxide hydrolase. recombinant human sEH enzymatic activity assay. P34913. 91,000 compounds, 0.34% hits. inhibition, % at 2 µM. AID 707; in the data active = inhibition above about 80%
sEH act – activators of human soluble epoxide hydrolase | P34913 | purified human sEH enzymatic activity, activator screen | activation, % at 2 µM | 91,000 compounds, 0.04% hits | AID 717; in the data active = activation above about 37%
Smad3 inh – Smad3 (human) transcription factor binding inhibition. TR-FRET Smad3/Dy647-FoxH1 peptide binding, europium anti-His. inhibition, % at 25 µM. 88,000 compounds, 0.29% hits. AID 630;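 active = compounds that reduce the energy-transfer binding signal between the protein and its labelled peptide by more than half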;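 note: 0% = Smad3 plus labelled peptide maximal FRET and 100% = peptide-only background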
Active calls of the source: *.

For O=C(O)c1ccccc1-c1ccccc1C(=O)Nc1ccccc1 the results were sEH inh 8.0 and sEH act -7.5.
`COc1ccc([C@@H](Nc2ccccn2)c2cc(C(C)(C)C)cc(C(C)(C)C)c2O)cc1` gave Smad3 inh 69.4*.
For Cc1ccc(C2=C(Cl)C(=O)C(c3ccc(C)cc3)=C(Cl)C2=O)cc1 the results were Smad3 inh 52.2*.
Screening COc1ccc([C@@H](Nc2ncccn2)c2cc3c(cc2O)OCO3)cc1 returned Smad3 inh 9.5.
O=C(O)C/C=C/CC(=O)O was read as Smad3 inh -7.0.
Cc1ccc(S(=O)(=O)c2ccc(C)cc2)cc1 was read as sEH inh -19.0, sEH act 14.9 and Smad3 inh 26.4.
Screening CN1CCCN(C)C1c1cc([N+](=O)[O-])ccc1O returned Smad3 inh -44.1.
For NC(N)=N/N=C/c1ccc(C2CCNCC2)cc1 the results were Smad3 inh 49.9.

Compound activity as filed in PubChem BioAssay.
